Experimental findings from PubChem BioAssay (NCI) are described below.

Some test systems named below: HCT-15 colon; HT29 colon; SNB-75 CNS; SNB-19 CNS; U251 CNS; PC-3 prostate; SK-MEL-5 melanoma; LOX IMVI melanoma; SK-MEL-28 melanoma; UACC-62 melanoma.
Common to all, as to assay: NCI-60 one-dose screen, 48 h (100 = growth as untreated, 0 = no growth, -100 = all killed)
What all share (details): 10 µM

Compounds without any hit were thinned out: in the full panel of roughly 83,000, 20% have a hit.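 Activity criterion: percent growth below 10, measured after cells in 96-well plates were exposed to a single compound concentration for 48 hours.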 Values without a mark were called inactive. Activity calls are given as the source filed them.

In the case of `COc1cccc(N=Nc2cccc(OC)c2)c1`, the growth is 91.1% in the test with HCT-15 colon; 94.9% with HT29 colon; 102% with SNB-75 CNS; 97% in the test with SNB-19 CNS; 79.4% in the test on U251 CNS; 67.7% in the test on PC-3 prostate. The figures for the growth in the test with SK-MEL-5 melanoma, in the test on LOX IMVI melanoma and in the test on SK-MEL-28 melanoma were 99.1%, 96.7% and 99.6%, respectively.
Turning to `CCOS(=O)(=O)c1c(C(C)C)cc(C(C)C)cc1C(C)C`, the growth in the test with HCT-15 colon was 97.2%; in the test on HT29 colon, 112%; in the test on SNB-75 CNS it was 96.8%; in the test on SNB-19 CNS it was 103%; in the test with U251 CNS it was 98.6%; with SK-MEL-5 melanoma it was 100%. Besides, the growth in the test on UACC-62 melanoma was 98.4%; with LOX IMVI melanoma, 101%; in the test on SK-MEL-28 melanoma, 96.5%.
With `NS(=O)(=O)c1ccc(Br)cc1`, the growth is 94.8% with HCT-15 colon; 91.8% in the test with HT29 colon; 93.2% with SNB-75 CNS; 96.9% in the test on SNB-19 CNS; 102% in the test on U251 CNS; 75.6% with PC-3 prostate. The growth in the test on SK-MEL-5 melanoma was 104%; in the test with LOX IMVI melanoma, 98.5%; with SK-MEL-28 melanoma it was 104%.
Consider `OC(CCN1CCCC1)(c1ccccc1)C1CCCCC1` (stereo not given), for which the growth with HCT-15 colon is 92.4%; in the test with HT29 colon it was 101%; in the test on SNB-75 CNS, 84%; with SNB-19 CNS, 107%; in the test on U251 CNS it was 105%; with PC-3 prostate, 98.6%. In addition, the growth with SK-MEL-5 melanoma is 89.8%; with LOX IMVI melanoma, 99.9%; in the test with SK-MEL-28 melanoma, 105%.
Take `CCOC(=O)c1cc(C(=O)c2ccc(OC)c(OC)c2)n2c1ccc1ccc3cccnc3c12`: the growth in the test with HCT-15 colon is 31.1%; in the test on HT29 colon, 6.74% (active); with SNB-75 CNS, 18%; with SNB-19 CNS it was 45.8%; in the test on U251 CNS it was 24.8%; in the test on SK-MEL-5 melanoma, 17.4%. The growth in the test with UACC-62 melanoma was 47.4%; in the test on LOX IMVI melanoma it was 31.6%; with SK-MEL-28 melanoma it was 60.2%.
Turning to `O=C(N/N=C/c1ccc(Cl)cc1)c1ccccc1Nc1cccc(C(F)(F)F)c1`, the growth with HCT-15 colon was 79.1%; in the test on HT29 colon it was 75.8%; with SNB-75 CNS, 78.7%; in the test on SNB-19 CNS, 88.4%; in the test on U251 CNS, 72%; with SK-MEL-5 melanoma it was 34%. In addition, the growth in the test with UACC-62 melanoma is 76.4%; in the test on LOX IMVI melanoma it was 83.7%; with SK-MEL-28 melanoma, 79.8%.
In the case of `Cc1ccc(N=Nc2ccccc2)cc1`, the growth in the test on HCT-15 colon was 99.5%; with HT29 colon, 92.3%; with SNB-75 CNS it was 105%; in the test on SNB-19 CNS, 102%; in the test with U251 CNS, 101%; in the test with PC-3 prostate, 78.1%. The growth in the test on SK-MEL-5 melanoma is 102%; in the test on LOX IMVI melanoma it was 103%; in the test on SK-MEL-28 melanoma, 102%.
Take `CSc1nc2c(c(=O)n1C)CN(Cc1ccccc1)C(=O)CN2`: the growth is 85.7% with HCT-15 colon; 110% in the test on HT29 colon; 76.9% in the test with SNB-75 CNS; 97.6% in the test on SNB-19 CNS; 94% in the test on U251 CNS; 101% in the test on SK-MEL-5 melanoma. The growth in the test on UACC-62 melanoma was 83.6%; in the test with LOX IMVI melanoma, 92.1%; in the test with SK-MEL-28 melanoma it was 102%.
Turning to `COc1cc2cc(Oc3ccc(NC(=O)Nc4ccc(Cl)c(C(F)(F)F)c4)cc3)c(C)nc2cc1OC`, the growth with HCT-15 colon was 1.27% (active); with HT29 colon, -24.9% (active); in the test with SNB-75 CNS it was 12.5%; with SNB-19 CNS, 23.7%; in the test with U251 CNS, -80.4% (active); with SK-MEL-5 melanoma it was -73.4% (active). The growth is -51.5% (active) in the test on UACC-62 melanoma, -81.3% (active) with LOX IMVI melanoma and -35.9% (active) in the test with SK-MEL-28 melanoma.
Turning to `O=S(=O)(NCCCNc1nccc(-c2cn(-c3ccccc3)nc2-c2ccc(Cl)c(O)c2)n1)c1ccccc1`, the growth is 51.3% with HCT-15 colon; 60.5% in the test on HT29 colon; 80.5% in the test with SNB-75 CNS; 86.1% in the test on SNB-19 CNS; 59.4% in the test on U251 CNS; 46.1% in the test with SK-MEL-5 melanoma. The growth is 59.1% in the test with UACC-62 melanoma, 63.1% in the test with LOX IMVI melanoma and 84.5% in the test on SK-MEL-28 melanoma.
As for `O=C1/C(=C/c2ccc3c(c2)OCO3)SC(=S)N1C1c2ccccc2Oc2ccccc21`, the growth is 93% with HCT-15 colon; 117% with HT29 colon; 89.2% in the test with SNB-75 CNS; 96.8% in the test with SNB-19 CNS; 113% in the test on U251 CNS; 93.1% with PC-3 prostate. For the same compound, the figures for the growth in the test on SK-MEL-5 melanoma, in the test with LOX IMVI melanoma and in the test on SK-MEL-28 melanoma were 97.2%, 89.1% and 96.3%, respectively.
On to `Fc1ccc2[nH]cc(-c3nc(-c4ccsc4)cs3)c2c1`, for which the growth is 91.4% in the test with HCT-15 colon; 100% in the test with HT29 colon; 92.2% with SNB-75 CNS; 109% in the test with SNB-19 CNS; 93.7% with U251 CNS; 89.2% in the test with SK-MEL-5 melanoma. Also, the values for the growth in the test with UACC-62 melanoma, in the test on LOX IMVI melanoma and with SK-MEL-28 melanoma were 88.5%, 86.7% and 108%, respectively.
Turning to `c1ccc2c(c1)Cc1ccccc1N2CCN1CCCCC1`, the growth in the test on HCT-15 colon is 94.2%; in the test with HT29 colon it was 74.4%; with SNB-75 CNS, 94.7%; with SNB-19 CNS it was 90.6%; in the test on U251 CNS it was 90.1%; in the test with PC-3 prostate, 82.7%. Also, the growth in the test on SK-MEL-5 melanoma was 95.5%; in the test with LOX IMVI melanoma it was 87.8%; in the test with SK-MEL-28 melanoma, 110%.
On to `CN1CCc2c(sc3nc4n(-c5ccc(Cl)cc5)cnn4c(=O)c23)C1`, for which the growth in the test on HCT-15 colon is 104%; with HT29 colon, 91.1%; with SNB-75 CNS it was 94.2%; with SNB-19 CNS, 107%; in the test with U251 CNS, 104%; with SK-MEL-5 melanoma, 109%. Moreover, the growth in the test with UACC-62 melanoma is 102%; in the test on LOX IMVI melanoma, 97.6%; in the test with SK-MEL-28 melanoma, 116%.
For `CC(=O)/C(=C/c1ccc(Br)cc1)C(=O)c1ccccc1`, the growth was 46.6% in the test on HCT-15 colon; 76.6% with HT29 colon; 84.5% in the test on SNB-75 CNS; 90.6% in the test on SNB-19 CNS; 66.9% with U251 CNS; 80.6% in the test with PC-3 prostate. The growth in the test with SK-MEL-5 melanoma is 66.3%; with LOX IMVI melanoma it was -61.9% (active); with SK-MEL-28 melanoma it was 100%.
